Data on 40 sequences can be found in the OligoGym collection.
Further: reference of the scale not given here.

The target of the first test is CCDC102B. The test can be described thus: pooled miR-30 sensor sort-seq; sequence = guide strand. As to conditions: shRNA.
Take TTAACTCACAAATCACTCTGTC: the sensor-assay potency score (higher = more potent) was determined as 0.63.

On to TTGTTGAATAAATCAACACCAT, for which the sensor-assay potency score (higher = more potent) was -0.659.

With TTGATGATTGTTGCATCTGGAA, the sensor-assay potency score (higher = more potent) was -0.905.

TTTGTGACATCTTGAAATCAGG: the sensor-assay potency score (higher = more potent) is -1.26.

In turn, TTTGTTAATACAACCTGCCATC yielded a sensor-assay potency score (higher = more potent) of -1.01.

The sequence TAATCTATTTTTCTTATCCAAA had a sensor-assay potency score (higher = more potent) of -1.3.

Regarding TAACATTAGCTTCTAATGCCTC, the sensor-assay potency score (higher = more potent) was -0.718.

In turn, TTCACCTGGATCTTCAGCCTTC registered a sensor-assay potency score (higher = more potent) of 0.0425.

On to TTGCATTTCATCATTATGTTGA, for which the sensor-assay potency score (higher = more potent) amounted to 0.234.

On to ATCAACACCATCTAGATTGGGC, for which the sensor-assay potency score (higher = more potent) worked out at 0.0383.

The sequence TTCAGCTCGAACTTTACTCCAT returned a sensor-assay potency score (higher = more potent) of 0.199.

Another test deals with CCDC105. The description is as above. The settings on record: shRNA.
TTGCGCACTTCGCTGAGCCTGT yielded a sensor-assay potency score (higher = more potent) of -0.764.

Consider TTCGCTGAGCCTGTGGTCGGTG, for which the sensor-assay potency score (higher = more potent) is -0.476.

TTTGCCATTTCTACCAAGGTGT registered a sensor-assay potency score (higher = more potent) of -0.502.

The sequence TTTTCTGACCCTGTGTGCGTGG yielded a sensor-assay potency score (higher = more potent) of -0.545.

In turn, TTGGACTCGACCAACAACCGCT registered a sensor-assay potency score (higher = more potent) of -0.0723.

TTCAGCTCCAAGGTCTCGCTCG registered a sensor-assay potency score (higher = more potent) of -0.194.

The sequence TAATCTTTCCTTCAGCTCCAAG registered a sensor-assay potency score (higher = more potent) of -0.875.

In turn, TATCTGCAGCTGTTGCTCCCGG returned a sensor-assay potency score (higher = more potent) of -0.913.

In the case of TATATTTCGTACACCGGAGGAT, the sensor-assay potency score (higher = more potent) is 0.16.

Regarding TTAATCTTTCCTTCAGCTCCAA, the sensor-assay potency score (higher = more potent) was determined as 0.0783.

As to TTGAGTAGGACCTCTGATTTTT, the sensor-assay potency score (higher = more potent) is -1.1.

On to TTTTTCCATATCTCTCTCCATT, for which the sensor-assay potency score (higher = more potent) is -1.2.

A further test addresses CCDC111. Described as above. The settings on record: shRNA.
In the case of TAAAAGCTTGAGCTTGTCGATG, the sensor-assay potency score (higher = more potent) was -0.777.

In turn, TATAGTAAAACCAAAATTCAGC showed a sensor-assay potency score (higher = more potent) of -0.935.

In turn, TAAACCAGTAATTCTTCTGGGA registered a sensor-assay potency score (higher = more potent) of 0.0581.

The sequence TTTGATGATTTATATAGCCGAA showed a sensor-assay potency score (higher = more potent) of -0.728.

In turn, TTGTCGATGAAATAGTCTCCAG gave a sensor-assay potency score (higher = more potent) of -1.27.

For TATTTCTTGTATAAACTCCGAG, the sensor-assay potency score (higher = more potent) is -0.0493.

Sequence TTTTATTGAAAGAAAATCCTTG came in with a sensor-assay potency score (higher = more potent) of 0.279.

As for TTGTAAACTCTTCTTCCTCTTT, the sensor-assay potency score (higher = more potent) was -0.271.

A further test addresses CCDC124. The test is described as above. As to conditions: shRNA.
TGAGCTTGGAGTCCTCCTCCTC had a sensor-assay potency score (higher = more potent) of -1.05.

Regarding TTCTCTTGTTTGAGCCGCGGCA, the sensor-assay potency score (higher = more potent) is -0.945.

TCGTCGTCCTTCCAGTAGGCAT showed a sensor-assay potency score (higher = more potent) of -1.51.

Take TTGTTTGAGCCGCGGCAGCTGG: the sensor-assay potency score (higher = more potent) was -1.54.

TTCTGCTTCTTGGCATCAGCGG yielded a sensor-assay potency score (higher = more potent) of -0.999.

TTTCAGCTGCGACAGCCGCATG: the sensor-assay potency score (higher = more potent) is -1.52.

TTGAGCTTGGAGTCCTCCTCCT had a sensor-assay potency score (higher = more potent) of -0.0303.

As to TCTGCTTCTTGGCATCAGCGGC, the sensor-assay potency score (higher = more potent) is -1.05.

The sequence TGACGTGTTTGTCGTCGTCCTT registered a sensor-assay potency score (higher = more potent) of -0.925.
